Experimental data published in PubChem BioAssay (EPA / NIEHS).
Values joined by “and” are separate entries in the source; they are usually repeats but may differ in a detail not shown here. Equal entries are not always repeated. More than one record can exist for a structure, and the calls need not agree. Active and inactive are the calls of the source. How the source made its calls: active means hit-call score of the fitted dose curve at least 0.9, where 1 is the maximum; inactive means score below 0.9.

Biological target: Cellular tumor antigen p53 (Homo sapiens) (UniProt P04637)
Sequence (P04637 whole entry, looked up): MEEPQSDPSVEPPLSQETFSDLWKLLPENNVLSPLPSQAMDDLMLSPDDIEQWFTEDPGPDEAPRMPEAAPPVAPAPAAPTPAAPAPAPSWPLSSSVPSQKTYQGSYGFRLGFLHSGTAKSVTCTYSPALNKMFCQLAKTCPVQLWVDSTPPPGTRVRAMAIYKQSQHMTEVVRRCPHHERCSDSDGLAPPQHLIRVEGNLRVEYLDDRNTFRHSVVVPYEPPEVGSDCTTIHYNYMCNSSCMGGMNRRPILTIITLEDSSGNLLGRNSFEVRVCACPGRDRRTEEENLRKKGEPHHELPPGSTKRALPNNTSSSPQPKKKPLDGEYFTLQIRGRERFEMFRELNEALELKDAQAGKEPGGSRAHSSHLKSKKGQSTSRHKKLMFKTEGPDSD
Test: ATG_p53_CIS: Attagene CIS-FACTORIAL HepG2 Assay for human p53 Transcription Factor (AID 2282994)
Conditions: HepG2 p53 cis-element reporter, Attagene mRNA; actives raise or lower the signal
Method: ATG_CIS is a cell-based, multiplexed-readout assay that uses HepG2, a human liver cell line, with measurements taken at 24 hours after chemical dosing in a 24-well plate.ATG_p53_CIS is one of 52 assay component(s) measured or calculated from the ATG_CIS assay. It is designed to make measurements of mRNA induction, a form of inducible reporter, as detected with fluorescence intensity signals by Reverse transcription polymerase chain reaction (RT-PCR) and Capillary electrophoresis technology.Data from the assay component ATG_p53_CIS was analyzed into 1 assay endpoint. This assay endpoint, ATG_p53_CIS, was analyzed with bidirectional fitting relative to DMSO as the negative control and baseline of activity. Using a type of inducible reporter, measures of mRNA for gain or loss-of-signal activity can be used to understand the reporter gene at the transcription factor-level as they relate to the gene TP53. Furthermore, this assay endpoint can be referred to as a primary readout, because this assay has produced multiple assay endpoints where this one serves a reporter gene function. To generalize the intended target to other relatable targets, this assay endpoint is annotated to the dna binding intended target family, where the subfamily is tumor suppressor.
Human liver HepG2 cells are transiently transfected with multiple reporter transcription units (MRTUs) in 6-well plates using FuGene 6 reagent (Roche; 3 ml FuGene/1 mg DNA). The MRTU constructs are regulated by a cis-regulating element (promoter). […] A major difference between the CIS and TRANS system is that in CIS activities of endogenous TFs are measured, whereas the TRANS assay evaluates changes in activities of exogenous, chimeric NR-Gal4 proteins. […] At the end of 24 hour incubation, total RNA was isolated using TriZol reagent (Invitrogen). The isolated RNA is then reverse-transcribed using oligo(dT) primer and Mo-MLV reverse transcriptase (Invitrogen) with DNAse I (Ambion) treatment for 30 min. The one-tenth of the produced cDNA was amplified by PCR using Taq DNA polymerase (Invitrogen) and two reporter sequence-specific primers. The PCR products were fluorescently labeled by primer extension with 6-arboxyfluorescein (6-FAM) 5'-labeled reporter sequence-specific primer (2 min at 95 C, 20 s at 68 C and 10 min at 72 C) and these products were digested with 5U of HpaI (New England Biolabs) for 2h at 37 C. The fragments were purified using Qiaquick PCR columns (Qiagen), analyzed on an ABI 3130xL genetic analyzer (Applied Biosystems) with peak positions identified by using a set of X-rhodamine (ROX)-labeled MapMarker1000 molecular weight standards (BioVentures). The raw capillary electrophoresis data was processed using Attagraph software (Attagene).

Structure (SMILES) | outcome | AC50
O=S(=O)(O)C(F)(F)C(F)(F)C(F)(F)C(F)(F)C(F)(F)C(F)(F)F | inactive | 
Oc1c(Cl)c(Cl)c(Cl)c(Cl)c1Cl | inactive | 51 µM (active)
Cc1cccc([N+](=O)[O-])c1 | inactive | 
Cc1ccccc1[N+](=O)[O-] | inactive | 
O=NN(c1ccccc1)c1ccccc1 | inactive | 
ClC1=C(Cl)[C@]2(Cl)[C@@H]3[C@@H](Cl)[C@H]4O[C@H]4[C@@H]3C1(Cl)C2(Cl)Cl |  | 100 µM (active)
Nn1cnnc1 | inactive | 
CCC(C)c1cc([N+](=O)[O-])cc([N+](=O)[O-])c1O (stereo not given) | inactive | 
Clc1ccc(C(Cl)(Cl)Cl)cc1 | inactive | 
O=C(NC(=O)c1cc(F)c(F)cc1Cl)Nc1cc(F)ccc1N1CCC(C(=O)O)CC1 | inactive | 
C[C@]12CCC(=O)C=C1CC[C@@H]1[C@@H]2CC[C@]2(C)C(=O)CC[C@@H]12 | inactive | 
Clc1ccc(C(c2ccccc2Cl)C(Cl)(Cl)Cl)cc1 (stereo not given) | inactive | 
CCC(C)(c1ccc(O)cc1)c1ccc(O)cc1 | inactive | 53.6 µM (active) and 33.4 µM (active) and 45.8 µM (active)
Clc1ccc(Cl)cc1 | inactive | 
C1CC2OC2CC1C1CO1 (stereo not given) | inactive | 
CO/C=C(/C(=O)OC)c1ccccc1COc1cccc(C(F)(F)F)n1 | inactive | 
C=CC(N)=O | inactive | 

Structure (SMILES) | outcome | AC50
O=C(NC(=O)c1c(F)cccc1F)Nc1cc(Cl)c(OC(F)(F)C(F)F)c(Cl)c1 | inactive | 
ClC(Cl)=C(c1ccc(Cl)cc1)c1ccc(Cl)cc1 | inactive | 
CN(C)CCO | inactive | 
CCC(=O)O[C@H]1CC[C@H]2[C@@H]3CCC4=CC(=O)CC[C@]4(C)[C@H]3CC[C@]12C | inactive | 100 µM (active)
O=C(O)C(F)(F)C(F)(F)C(F)(F)C(F)(F)C(F)(F)C(F)(F)C(F)(F)C(F)(F)C(F)(F)F | inactive | 46.9 µM (active) and 69.4 µM (active)
CCCCCCCCCC[N+](C)(C)CCCCCCCCCC |  | 100 µM (active)
Cc1ccccc1O | inactive | 
OCC(O)CO | inactive | 
COS(=O)(=O)OC | inactive | 
CC(C)(c1ccccc1)c1ccc(O)cc1 | inactive | 57 µM (active)
C[C@]12CCC(=O)C=C1CC[C@@H]1[C@@H]2CC[C@@]2(C)[C@H]1CC[C@]2(C)O | inactive | 58.8 µM (active)
CC1=C2C[C@H]3[C@@H](CC=C4C[C@@H](O)CC[C@@]43C)[C@@H]2CC[C@]12O[C@@H]1C[C@H](C)CN[C@H]1[C@H]2C | inactive | 
CCCCCCOC(=O)c1ccccc1C(=O)OCCCCCC | inactive | 
CCCCCCCCOC(=O)c1ccccc1C(=O)OCCCCCCCC | inactive | 
CCCCCCCCCc1ccc(O)cc1 | inactive | 
O=C(N[C@H]1CN2CCC1CC2)c1cc2ccoc2cn1 | inactive | 
CCOC(=O)C(O)(c1ccc(Cl)cc1)c1ccc(Cl)cc1 | inactive | 
